Test results published in the supplement of paper PMC10849652.
Targets with a hit are over-represented here; the source holds about 7,900 in all. About 0.6% of all pairs of compound and target were hits.

Assays:
Assay in all cases: log2 fold change, soluble protein after heating vs DMSO (PISA); higher = thermal stabilisation; K562 cells, 10 uM, 30 min; active = over 0.2 and 3.5 SD of the protein, either way, in both replicates (recomputed)
[1] = compound: C1=CC=C(C=C1)[C@H](COC2=CC3=C(C=C2)NC(=O)N3)NC(=O)C4=CC=CN(C4=O)CC5=CC(=C(C=C5)F)F
How it was run: (§1)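 Soluble protein was defined as the supernatant after 21,000xg for 90 min. It came from K562 cells at 2×10^6 cells/mL given 10 μM compound for 30 min, heated in aliquots for 3 min across 48°C-58°C, pooled, and extracted in PBS with 0.5% NP-40 at 4°C, and was quantified by TMTpro 16plex LC-MS/MS with equalised channel sums. Thermal stability against control samples, from duplicates, is reported as log2 fold change.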

[2] = compound: CC1=C(SC2=C1C(=N[C@H](C3=NN=C(N32)C)CC(=O)N)C4=CC=C(C=C4)Cl)C
How it was run: as §1

[3] = compound: CC1=C2C(=CC=C1)N=C(N(C2=O)C3=CC=CC=C3C)CN4C=NC5=C(N=CN=C54)N
How it was run: as §1

[4] = compound: Cc1sc2c(c1C)C(c1ccc(Cl)cc1)=N[C@@H](CC(=O)OC(C)(C)C)c1nnc(C)n1-2
How it was run: as §1

[5] = compound: c1ccc([C@@H]2C[C@H]2NC2CCNCC2)cc1
How it was run: as §1

Measured: log2 fold change

TELO2 (UniProt Q9Y4R8)
Chain of UniProt Q9Y4R8 (Q9Y4R8 whole entry, looked up): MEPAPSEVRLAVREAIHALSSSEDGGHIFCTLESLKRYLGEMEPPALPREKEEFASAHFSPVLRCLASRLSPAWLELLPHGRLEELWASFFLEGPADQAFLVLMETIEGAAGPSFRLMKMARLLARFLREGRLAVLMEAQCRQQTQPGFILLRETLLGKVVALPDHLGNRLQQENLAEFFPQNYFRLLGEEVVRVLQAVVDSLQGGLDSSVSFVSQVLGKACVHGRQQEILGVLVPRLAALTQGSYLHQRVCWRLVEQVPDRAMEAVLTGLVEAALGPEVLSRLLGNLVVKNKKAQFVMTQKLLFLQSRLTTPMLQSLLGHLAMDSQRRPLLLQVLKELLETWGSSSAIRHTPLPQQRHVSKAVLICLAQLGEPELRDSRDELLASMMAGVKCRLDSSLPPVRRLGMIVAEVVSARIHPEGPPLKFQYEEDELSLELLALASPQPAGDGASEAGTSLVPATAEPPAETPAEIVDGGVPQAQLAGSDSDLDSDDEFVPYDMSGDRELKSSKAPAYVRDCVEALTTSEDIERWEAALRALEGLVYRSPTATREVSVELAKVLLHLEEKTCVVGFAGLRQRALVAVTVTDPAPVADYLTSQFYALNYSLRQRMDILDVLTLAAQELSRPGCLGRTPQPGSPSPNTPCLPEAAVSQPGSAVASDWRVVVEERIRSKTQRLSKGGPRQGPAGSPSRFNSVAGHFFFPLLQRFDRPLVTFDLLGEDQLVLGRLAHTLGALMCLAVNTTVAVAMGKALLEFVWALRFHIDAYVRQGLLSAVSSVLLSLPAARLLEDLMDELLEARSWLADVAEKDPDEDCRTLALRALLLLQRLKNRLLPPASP
inactive: [1] -0.031 | [2] -0.05 | [3] 0.037 | [4] 0.039 | [5] 0.005

SSR4 (UniProt P51571)
Chain of UniProt P51571 (P51571 whole entry, looked up): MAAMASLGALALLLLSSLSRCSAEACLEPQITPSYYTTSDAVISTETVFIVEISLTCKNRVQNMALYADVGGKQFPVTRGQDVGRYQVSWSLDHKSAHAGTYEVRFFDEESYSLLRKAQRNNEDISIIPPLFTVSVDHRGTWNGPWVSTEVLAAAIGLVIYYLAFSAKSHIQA
inactive: [1] 0.045 | [2] 0.046 | [3] 0.002 | [4] -0.048 | [5] -0.018

THADA (UniProt Q6YHU6)
inactive: [1] -0.06 | [2] 0.066 | [3] 0.011 | [4] -0.027 | [5] -0.032

SUCLA2 (UniProt Q9P2R7)
Chain of UniProt Q9P2R7 (Q9P2R7 whole entry, looked up): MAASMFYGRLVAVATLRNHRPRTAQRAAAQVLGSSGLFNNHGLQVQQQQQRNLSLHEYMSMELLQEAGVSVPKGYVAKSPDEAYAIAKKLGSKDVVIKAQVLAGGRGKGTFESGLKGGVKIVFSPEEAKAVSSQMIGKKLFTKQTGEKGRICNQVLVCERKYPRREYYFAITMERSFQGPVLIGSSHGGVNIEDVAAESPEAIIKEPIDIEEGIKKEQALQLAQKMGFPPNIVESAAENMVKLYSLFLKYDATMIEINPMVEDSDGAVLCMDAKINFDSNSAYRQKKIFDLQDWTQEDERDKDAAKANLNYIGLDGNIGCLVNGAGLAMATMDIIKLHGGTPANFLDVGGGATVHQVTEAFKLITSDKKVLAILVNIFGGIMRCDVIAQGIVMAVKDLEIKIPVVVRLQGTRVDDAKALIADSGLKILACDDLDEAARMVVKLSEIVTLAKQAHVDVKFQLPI
inactive: [1] -0.029 | [2] 0.07 | [3] 0.113 | [4] -0.017 | [5] -0.044

SMPD4 isoform 2 (UniProt Q9NXE4)
Chain of UniProt Q9NXE4 (Q9NXE4 whole entry, looked up): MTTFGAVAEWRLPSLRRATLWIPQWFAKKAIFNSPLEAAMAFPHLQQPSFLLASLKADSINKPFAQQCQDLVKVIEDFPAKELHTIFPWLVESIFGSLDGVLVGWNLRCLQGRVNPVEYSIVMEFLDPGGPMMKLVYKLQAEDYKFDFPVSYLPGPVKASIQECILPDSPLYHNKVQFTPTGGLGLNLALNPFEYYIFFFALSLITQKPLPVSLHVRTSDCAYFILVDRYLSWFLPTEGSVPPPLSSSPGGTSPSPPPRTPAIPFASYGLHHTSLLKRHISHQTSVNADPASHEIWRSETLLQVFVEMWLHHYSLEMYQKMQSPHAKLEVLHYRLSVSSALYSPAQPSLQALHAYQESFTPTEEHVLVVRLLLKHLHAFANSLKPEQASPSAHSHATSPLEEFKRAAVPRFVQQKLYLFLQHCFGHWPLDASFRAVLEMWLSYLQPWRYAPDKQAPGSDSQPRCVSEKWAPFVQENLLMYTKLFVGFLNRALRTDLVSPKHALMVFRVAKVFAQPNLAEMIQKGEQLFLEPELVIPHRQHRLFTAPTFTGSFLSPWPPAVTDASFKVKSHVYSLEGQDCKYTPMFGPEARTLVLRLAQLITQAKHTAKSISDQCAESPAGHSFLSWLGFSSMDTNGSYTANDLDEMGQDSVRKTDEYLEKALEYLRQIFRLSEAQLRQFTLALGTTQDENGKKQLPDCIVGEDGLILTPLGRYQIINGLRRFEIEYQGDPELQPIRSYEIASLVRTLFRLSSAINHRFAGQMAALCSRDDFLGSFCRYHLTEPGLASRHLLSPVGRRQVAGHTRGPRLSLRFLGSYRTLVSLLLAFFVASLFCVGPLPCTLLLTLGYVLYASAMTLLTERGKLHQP
inactive: [1] -0.25 | [2] -0.029 | [3] -0.048 | [4] -0.061 | [5] -0.097

SLC30A7 (UniProt Q8NEW0)
Chain of UniProt Q8NEW0 (Q8NEW0 whole entry, looked up): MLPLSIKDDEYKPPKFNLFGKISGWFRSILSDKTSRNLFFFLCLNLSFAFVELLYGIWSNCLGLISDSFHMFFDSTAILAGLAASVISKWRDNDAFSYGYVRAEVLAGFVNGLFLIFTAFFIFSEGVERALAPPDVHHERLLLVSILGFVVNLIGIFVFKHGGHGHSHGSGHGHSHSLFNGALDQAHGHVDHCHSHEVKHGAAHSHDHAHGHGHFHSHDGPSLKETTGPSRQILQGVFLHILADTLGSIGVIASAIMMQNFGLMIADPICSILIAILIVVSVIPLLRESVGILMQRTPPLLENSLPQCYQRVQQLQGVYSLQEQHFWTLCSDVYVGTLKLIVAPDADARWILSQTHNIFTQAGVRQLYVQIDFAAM
inactive: [1] -0.033 | [2] 0.052 | [3] -0.049 | [4] 0.039 | [5] -0.011

SNRPB2 (UniProt P08579)
Chain of UniProt P08579 (P08579 whole entry, looked up): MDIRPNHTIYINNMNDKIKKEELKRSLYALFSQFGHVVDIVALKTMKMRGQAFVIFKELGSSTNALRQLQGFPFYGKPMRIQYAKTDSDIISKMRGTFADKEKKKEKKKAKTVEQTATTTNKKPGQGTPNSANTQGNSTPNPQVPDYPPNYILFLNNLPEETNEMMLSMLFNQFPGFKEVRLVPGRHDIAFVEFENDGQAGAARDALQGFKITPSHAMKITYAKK
inactive: [1] 0.083 | [2] 0.002 | [3] -0.044 | [4] 0.07 | [5] 0.02

SUN2 (UniProt Q9UH99)
Chain of UniProt Q9UH99 (Q9UH99 whole entry, looked up): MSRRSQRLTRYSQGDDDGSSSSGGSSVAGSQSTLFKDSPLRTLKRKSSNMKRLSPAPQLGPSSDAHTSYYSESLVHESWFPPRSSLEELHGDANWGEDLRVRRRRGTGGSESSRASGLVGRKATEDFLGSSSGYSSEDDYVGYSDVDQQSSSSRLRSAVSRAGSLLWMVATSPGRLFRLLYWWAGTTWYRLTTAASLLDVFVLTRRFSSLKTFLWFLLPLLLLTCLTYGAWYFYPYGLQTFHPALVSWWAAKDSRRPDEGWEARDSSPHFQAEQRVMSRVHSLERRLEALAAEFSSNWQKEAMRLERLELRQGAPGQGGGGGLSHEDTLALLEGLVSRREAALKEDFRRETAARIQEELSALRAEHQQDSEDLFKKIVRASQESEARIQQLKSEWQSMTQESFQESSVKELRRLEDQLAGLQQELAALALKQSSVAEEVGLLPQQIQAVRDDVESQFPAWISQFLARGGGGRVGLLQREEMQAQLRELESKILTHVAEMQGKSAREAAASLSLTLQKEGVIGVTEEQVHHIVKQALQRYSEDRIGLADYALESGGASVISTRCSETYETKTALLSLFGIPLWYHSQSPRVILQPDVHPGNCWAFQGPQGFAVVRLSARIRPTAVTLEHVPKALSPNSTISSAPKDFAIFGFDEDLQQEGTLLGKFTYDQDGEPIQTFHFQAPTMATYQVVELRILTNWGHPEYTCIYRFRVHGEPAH
inactive: [1] 0.029 | [2] -0.004 | [3] -0.025 | [4] 0.025 | [5] -0.015

STARD3 (UniProt Q14849)
Chain of UniProt Q14849 (Q14849 whole entry, looked up): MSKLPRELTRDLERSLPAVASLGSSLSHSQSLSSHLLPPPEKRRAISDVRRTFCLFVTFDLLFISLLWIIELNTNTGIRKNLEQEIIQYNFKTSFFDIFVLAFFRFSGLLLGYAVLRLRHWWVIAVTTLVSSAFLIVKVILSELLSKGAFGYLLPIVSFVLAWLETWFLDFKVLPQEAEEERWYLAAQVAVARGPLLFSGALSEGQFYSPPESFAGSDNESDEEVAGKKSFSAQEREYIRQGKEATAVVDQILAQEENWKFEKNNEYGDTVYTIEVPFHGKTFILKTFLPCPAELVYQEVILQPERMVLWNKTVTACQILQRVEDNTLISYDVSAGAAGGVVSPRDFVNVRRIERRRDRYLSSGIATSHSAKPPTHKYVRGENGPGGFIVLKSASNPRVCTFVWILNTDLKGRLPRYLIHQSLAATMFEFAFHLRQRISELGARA
inactive: [1] 0.011 | [2] -0.036 | [3] 0.14 | [4] 0.066 | [5] -0.153
